Laboratory results: the supplement of paper PMC6555819

Each sequence was assayed on VDR:RXRa (NR concentration 270 nM, RXRa partner concentration 90 nM) (assay: PBM binding z-score (relative to random genomic background probes); higher = stronger binding; sequences stand for … in GC…GCGATTGACAGCGTAGAATGAAGG).
Description: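 Protein-binding microarray (Agilent 4x180K custom design, double-stranded 60-nt probes: 5' GC cap, 34-nt variable region, 24-nt constant primer region; full probe sequence given). Purified or IVT nuclear receptor:RXRα heterodimers (3:1 NR:RXRα, mostly 270:90 nM) or homodimers were incubated for 1 h in PBS with 2% milk and no ligand, then detected with Alexa488 antibodies. Fluorescence from o1-orientation probes (~5 replicates averaged) was converted to z-scores against 500 random hg19 background probes. Variable regions are seed direct-repeat (DR0–DR5) sites, all their single-nucleotide variants and half-site ablations.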

Sequence | PBM binding z-score
CTACCAAGGTGAACAAGGTCGTTGCTTACTATTC | 6.16
CATACAGGGTCAGCTAGGCCAGAATAGGGACGGC | 3.8
GCAGACAGGTGAAACGCAGGTATCTCAGGGTGGC | -0.475
TCGAGTAGGTTACCAATGCGGCATTCAGCTTTCT | -0.196
CCTATTAGTTGACCATAAGGCCAACCGAAGCTCG | 0.724
GGAACGAGGGCAACTTGATAGCAGAGTTTGATGG | 0.718
CCTCGGAGGACAGAAGGTCAGAGGTGTCCGCTTT | 1.24
CGAACTAGGTCATCCAGGACAGTTAATACATTGA | 4.42
CTAACAAGGTGAACAAGGTCGTTGATTACTATTC | 6.27
GCAACTGGGGCATCAGCAGGTTACCATAACTTAA | -0.109
TAGCCTAGGTCAGATCGGGACAGTATACGCTATA | 1.23
ATATGTAGGTTACATCCGCGTCATTCAGGCTATG | 0.515
TGAATGAGGTTATAAGGTCAGGGAACGTTGCAAA | 4.04
CCTATTAGTTGCCCATAAGGGCAACCGAAGCTCG | 0.653
GCTAGCAGGCCATTTGTGTCACTCAATGACGGGC | -0.481
CTCGAAAGCTCGTGCTCAGGTGAGTATACCAAAC | -0.8
ATATGTAGGTTATCGGGGCATTCAGTTTGCGCAT | 2.27
GGAACGAGGGCAAATTGATAGCAGAGTTTGATGG | 0.922
CAAACTAGGTCACCGAGGTCAAAGTCCGTGCGTA | 8.34
GATACAGGATCAAGGCCAGAGTACGCGTATTGAT | -0.308

Sequence | PBM binding z-score
ACTATTGGTTGAGACGAGGGCAACCGATAGGTTG | 0.873
AGAACGAGGGCAATGAGTTGATAGCACGGGTGGC | 4.96
TCATATAGGTAAATGCTAGGAGAAAGTCCGATCT | 0.71
ATCTCTAGGTAAAGTGCAGTGAAAGATCGATAGA | 0.146
TCTGCTAGGTCAACGATGGTGAGCTAATCTGCTA | 1.15
ATCTCTAGGTAAAGTTTAGTGAAAGATCGATAGA | 0.28
TAGACTAGGTCATGCGGGCCAGTATAGTGTCGGC | 2.46
TCATATAGGTAAAGTTGAAAGTCGAACGATATGA | 0.583
CATACAGAGTCAGCTAGGCCAGAGTAGGGACGGC | -0.518
ATATGTAGGTTATCGGATCATTCAGTTTGCGCAT | 1.58
ACTCGTTGGTCAGCTGAGGTCACACACAATTCGG | 4.61
GCTTGTAGATGAAGGTTAAGAAAGACTAAGCTAA | -0.396
CTCGAAAGGTCGTGCTCAGGTGAATATACCAAAC | 3.77
GGAACAAGGGCAAAGTTGATAGCATCTGTCGACG | 0.828
TCTCGGAGGACACAAAAGGTCAGAGCTCGACATC | 3.17
TGATTGAGGTTAAAGATCAGGGAACGTGGCGTCG | 1.94
CCTGATAGGTCATGGTCAGCTAATCTACAGTATG | 2.95
TGAATGAGGTAAAAGATCAGGGAACGTGGCGTCG | -0.131
GATACAGCGTCAGCTAGAGGCCAGAGTATGGAAA | -0.922
ATACCAAGGTGATCGTGAGGTCGATGATACTAAC | 1.9
